The record followed here is ChEMBL document CHEMBL1157539, “Thousands of chemical starting points for antimalarial lead identification” (Nature, 2010).

What all share (format): functional
The subject of assay [1] is Plasmodium falciparum. Kind of assay: GSK_TCMDC: Inhibition of Plasmodium falciparum 3D7 in whole red blood cells, using parasite LDH activity as an index of growth. Test compounds present at 2uM.
Assay [2] relates to Plasmodium falciparum. The experiment in a line: GSK_TCMDC: Inhibition of Plasmodium falciparum Dd2 in whole red blood cells, using parasite LDH activity as an index of growth. Test compounds present at 2uM.
Assay [3] relates to HepG2. Kind of assay: GSK_TCMDC: Percent inhibition of human HepG2 cell line. Test compounds present at 10uM.

Broadly, the Inhibition is the share of the control response that was lost under treatment. Lower therefore signals a response near the control. With `N#Cc1cc(C(=O)c2cc(Cl)ccc2O)cn(-c2cc(Cl)cc(Cl)c2)c1=O`, the figures for the Inhibition in assay [1], in assay [2] and in assay [3] were 93%, 32% and 34%, respectively.
In the case of `COc1ccc(CNc2nccc3ccc(-c4ccc5nccn5c4)cc23)cc1.O=C(O)C(F)(F)F`, the Inhibition worked out at 95% in assay [1], 47% in assay [2] and 17% in assay [3].
Regarding `O=C(NCc1ccccc1[S+]([O-])c1ccccc1CO)C(F)(F)F` (stereo not given), the Inhibition in assay [1] is listed as 98%; in assay [2], 2%; in assay [3], 50%.
Regarding `Clc1ccc(CNCCCCCCNCc2ccc(Cl)cc2)cc1.O=C(O)c1ccc2ccccc2c1O`, the Inhibition in assay [1] was determined as 96%; in assay [2], 28%; in assay [3], 53%.
Turning to `Cc1cccc2nc(-c3cccc(-c4ccc(NC(=O)C(C)C(=O)NC(C)C)cc4)c3)[nH]c12` (stereo not given), the results for the Inhibition in assay [1], in assay [2] and in assay [3] were 85%, 26% and 13%, respectively.
With `COc1ccc2nccc([C@@H](O)CN3CCC(NCc4nc5cc(F)ccc5o4)CC3)c2c1.O=C(O)C(=O)O`, the Inhibition worked out at 100% in assay [1], 12% in assay [2] and 14% in assay [3].
On to `Cc1ccc(NC(=O)NC2CCN(c3ccnc4ccccc34)CC2)cc1.O=C(O)C(F)(F)F`, for which the Inhibition in assay [1] was 97%; in assay [2], 52%; in assay [3] it was 21%.
As to `CCOC(=O)c1ccc(N2CCN(c3cc(C)ccc3C)CC2)c(NC(=O)Nc2ccc(Cl)c(Cl)c2)c1`, the figures for the Inhibition in assay [1], in assay [2] and in assay [3] were 100%, 42% and 7%, respectively.
Regarding `Cc1ccccc1C1CCN(c2ccc(C(=O)Nc3ccc(F)cc3)cn2)CC1.O=C(O)C(F)(F)F`, the Inhibition in assay [1] is recorded as 96%; in assay [2], 96%; in assay [3], 45%.
Turning to `FC(F)(F)c1ccc2[nH]c(-c3ccc(-c4cccc(CNCc5ccccc5)c4)s3)nc2c1.O=C(O)C(F)(F)F`, the Inhibition in assay [1] turned out to be 100%; in assay [2] it was 83%; in assay [3], 15%.
